Compound activity from PubChem.
Apoferritin bind = binds horse apoferritin like a general anesthetic; P02791; apoferritin/1-aminoanthracene competitive binding, fluorescence; Potency, µM (doses to about 77.5 µM), hits mostly inhibitors; actives 0.074% (n = 350,000); further: nearly all actives have a fitted effect of over 20% in size
Target sequence (P02791 2-175 limits assumed): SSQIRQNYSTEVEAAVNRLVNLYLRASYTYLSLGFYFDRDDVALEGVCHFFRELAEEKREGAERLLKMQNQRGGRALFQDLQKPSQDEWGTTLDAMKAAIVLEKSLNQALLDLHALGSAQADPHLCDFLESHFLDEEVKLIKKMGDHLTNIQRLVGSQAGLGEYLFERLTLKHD
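In PBS, apoferritin at 10 uM is loaded with 1-AMA from a 50% saturated solution. After 10 min of compound exposure at ambient temperature, reduced 535 nm fluorescence indicates probe displacement.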
Giardia killer = Giardia lamblia killing | Giardia lamblia trophozoite viability | activity change, % at 7.66 µM, hits read low | actives 0.15% (n = 340,000) | AID 540267; in the data active means activity change below about -80%; inconclusive means between about -30% and that limit;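 further: parasites exposed to compound for two days anaerobically before the ATP read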
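Luminescence from cellular ATP indicates surviving trophozoites (100 cells/well) following 48 hrs anaerobic compound treatment at 37 deg C; signal develops 15-30 min at room temperature.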
Nrf2 activator = activates Nrf2 signaling; actives 0.31% (n = 410,000); Potency, µM (titrated, usually from 46.1 µM), hits mostly activators; AREc32 ARE-luciferase reporter (MCF7-derived line), luminescence, 24 h; further: nearly all actives have a fitted effect of over 65% in size
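Quantitative high-throughput format: AREc32 reporter cells, 1000 per well, received compound by pin transfer and were incubated 24 hr at 37 deg C, 5% CO2, before Steady-Glo luminescence detection.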
Nrf2 inh = inhibitors of Nrf2 signaling | A549 ARE-Fluc reporter, luciferase luminescence, 18-24 h | Potency, µM (series often up to 46 µM), usual class: inhibitors | actives 2.1% (n = 360,000) | AID 504444; further: nearly all actives have a fitted effect of over 60% in size
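In this cell-based qHTS, ARE-driven firefly luciferase in A549 cells reports Nrf2 activity; the luminescent signal after BugLite lysis is the measured value, with a prior CellTiter-Fluor read for cell health.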
A549 tox = A549 cytotoxicity, counter-screen for Nrf2 inhibitors | A549 ARE-Fluc cells, CellTiter-Fluor viability, 18-24 h | actives 0.16% (n = 390,000) | AID 504648 | Potency, µM (top dose mostly 46 µM), usual class: inhibitors
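A549 ARE-Fluc cells in 5% FBS OPTI-MEM, 5000 cells/well, rested 2 h then exposed to compounds in concentration-response for 18-24 h at 37 °C. Viability by CellTiter-Fluor fluorescence (Ex 405/Em 525) after 30 min; luciferase luminescence (BugLite, 15 min, RT) read afterwards.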
IDH1 R132H inh = blocks human mutant IDH1 R132H enzyme; actives 0.093% (n = 390,000); O75874; Potency, µM (titrated, usually from 76.6 µM), usual class: inhibitors; IDH1-R132H enzyme, NADPH consumption, diaphorase/resazurin fluorescence; further: nearly all actives have a fitted effect of over 65% in size
Target sequence (O75874 whole entry R132H, stated change not applied): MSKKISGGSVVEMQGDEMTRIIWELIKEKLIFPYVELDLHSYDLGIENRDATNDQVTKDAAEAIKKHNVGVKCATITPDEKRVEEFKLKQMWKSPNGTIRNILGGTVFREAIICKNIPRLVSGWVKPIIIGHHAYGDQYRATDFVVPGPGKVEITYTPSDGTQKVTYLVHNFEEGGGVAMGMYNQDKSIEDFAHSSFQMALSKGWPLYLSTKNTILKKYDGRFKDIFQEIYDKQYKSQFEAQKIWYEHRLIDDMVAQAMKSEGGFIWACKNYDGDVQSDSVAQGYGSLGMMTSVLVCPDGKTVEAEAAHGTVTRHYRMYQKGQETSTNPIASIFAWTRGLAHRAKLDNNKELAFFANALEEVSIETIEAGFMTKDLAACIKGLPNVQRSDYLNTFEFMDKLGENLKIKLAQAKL
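IDH1-R132H (0.5 ug/mL dispensed) in pH 7.5 Tris buffer was preincubated 30 min with compound, then given a substrate mix of 0.016 mM NADPH and 2 mM alpha-KG for 80 min at room temperature; remaining NADPH was read by diaphorase/resazurin fluorescence.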
Hits are given with their value; . = inactive; ? = inconclusive; / = not tested or not shown; ! = not confirmed by another sample; [ ] = another dose, or the depositor's remark. Most compounds without a hit are left out; they make up all but 2.3% or so of the library. Unless noted, the call rests on the fitted dose curve; in most records, active means well fitted curve in the direction sought with a large enough effect; inconclusive means small, poorly fitted or top-dose-only effect, or another doubt; inactive means no such curve, though single readings can be large; an effect the other way counts as inactive or inconclusive.

SMILES | Apoferritin bind | Giardia killer | Nrf2 activator | Nrf2 inh | A549 tox | IDH1 R132H inh
COc1ccc(CCNC(=O)c2nn(C)c3c2CS(=O)(=O)c2ccccc2-3)c(OC)c1 | . | . | . | 23µM | . | .
CC(C)N(C(=O)/C=C/c1cccc([N+](=O)[O-])c1)C(C)C | ? | . | 14µM | . | . | .
CCn1c(-c2ccccc2Cl)nn(CC(=O)Nc2cc(Cl)ccc2Cl)c1=S | . | . | . | 16µM | . | .
O=C(/C=C/Nc1ccc(F)c(F)c1)c1ccc(Br)cc1 | . | . | . | ? | . | .
CCCn1c(N/N=C\C=C\c2ccccc2)nc2c1c(=O)[nH]c(=O)n2C | . | . | . | 9.2µM | . | .
Cc1ccc(C(=O)Nc2ccc(S(=O)(=O)N3CCc4ccccc4C3)cc2)o1 | . | . | . | / | . | .
O=C(CC(=O)c1ccncc1)c1ccccc1 | / | . | ? | . | . | .
N#Cc1ccsc1NC(=O)CCS(=O)(=O)c1ccccc1 | . | . | 14.1µM | . | . | .
COc1cccc(C2=Nn3c(nnc3-c3cccc(OC)c3)SC2)c1 | ? | / | / | ? | . | /
CC1(C)CC(=O)C=C(NC2=CC3OC(c4ccccc4)OCC3OC2=O)C1 (configuration not stated) | . | . | . | 16µM | ? | .
CC(=O)N1CCOc2ccc(S(=O)(=O)N3CCC(C(=O)Nc4ccc(C)c(C)c4)CC3)cc21 | . | . | . | 16.4µM | . | .
COc1ccccc1-c1nnc(NC(=O)CCS(=O)(=O)c2ccc(F)cc2)o1 | / | / | 22µM | / | / | .
COc1ccc(C2=Nn3c(nnc3-c3ccccc3OC)SC2)cc1 | / | / | / | ? | . | /
COC(=O)[C@]12CCCCC=C1N(Cc1cccc3ccccc13)C(=O)[C@H](CC(=O)NCc1cccs1)C2 | / | / | . | / | / | /
Cc1ccc(-n2ncc(C(=O)NCCN3CCc4ccccc4C3)c2C2CCN(C(=O)OC(C)(C)C)CC2)cc1 | . | / | . | ? | ? | .
N#C/C(=C/c1cccs1)c1ccccn1 | . | . | ? | ? | . | .
COc1ccc(C2CC(=O)c3c(C)nc(N4CCN(Cc5ccccc5)CC4)nc3C2)cc1OC (configuration not stated) | ? | . | . | 18µM | / | .
O=C(c1ccc(Oc2ccc([N+](=O)[O-])cc2)cc1)N1CCCCCC1 | ? | . | .[9.22 µM] | 5.8µM | . | .
CN1C(=O)CSc2ccc(NC(=O)NCCC3=CCCCC3)cc21 | 22µM | . | . | ? | ? | .
Cc1ccccc1COc1ccc(/C=N/NC(=O)c2nnn(-c3nonc3N)c2CN2CCC(C)CC2)cc1 | . | ? | . | . | . | .
CC(CCc1ccccc1)NC(=O)CNC(=S)N(Cc1cccs1)C1CCCC1 (configuration not stated) | . | . | . | 15µM | ? | .
O=C(CNC(=O)c1ccc2c(c1)OCCO2)N/N=C/c1cccc(Br)c1 | 5.6µM | . | . | ? | . | .
O=S(=O)(c1ccc(Br)cc1)N1CCN(c2nc(-c3ccccc3)nc3ccccc23)CC1 | / | . | / | . | . | /
c1nc(NCCc2cnc[nH]2)c2cc(-c3ccc4c(c3)OCO4)ccc2n1 | / | / | / | . | . | /
O=C(Nc1ccccc1Cc1ccccc1)c1ccccc1NS(=O)(=O)c1ccc(Cl)s1 | . | . | . | 18µM | ? | .
SMILES | Apoferritin bind | Giardia killer | Nrf2 activator | Nrf2 inh | A549 tox | IDH1 R132H inh
Cc1cccc(NC(=O)C2CCN(S(=O)(=O)c3ccc(Cl)cc3)CC2)n1 | / | . | . | ? | . | .
COc1ccc(CN2C(=O)N(c3ccccc3)C(=O)C2c2ccccc2)cc1COc1ccc(NC(C)=O)cc1 (configuration not stated) | / | . | / | . | . | /
CN1CCN(c2ccccc2NC(=O)c2ccc(-c3cccc([N+](=O)[O-])c3)o2)CC1 | . | . | . | . | . | .
Cc1cccc(NC(=O)CCc2nc3sc4c(c3c(=O)[nH]2)CCCC4)c1 | / | . | . | . | . | .
C=CC(=O)Nc1cccc(Oc2ccnc3[nH]ccc23)c1 | / | . | . | . | ? | .
Cc1cccc(C)c1-n1nnnc1C1c2ccccc2C(=O)N1CCc1ccccc1F (configuration not stated) | / | / | 13µM | / | / | /
CC1CCCN(c2nc(NCc3ccco3)nc(N)c2[N+](=O)[O-])C1 (configuration not stated) | ? | . | .[9.22 µM] | 18µM | . | .
COc1ccccc1CN(C)C[C@@H]1OCc2cnnn2CCCC(=O)N([C@H](C)CO)C[C@H]1C | / | / | . | / | / | .
CN(C)S(=O)(=O)c1ccc(Cl)c(C(=O)Nc2cccc([N+](=O)[O-])c2)c1 | . | . | . | 9.2µM | . | .
COc1ccc(-n2c(-c3cccc(OC)c3)nc(=S)c3c2CCCC3)cc1 | . | . | . | 26µM | . | .
Cc1ccccc1OCC(=O)N1N=C(c2cccnc2)CC1(O)C(F)(F)F (configuration not stated) | . | . | . | . | . | .
Cc1ccc(S(=O)(=O)Nc2ccc(-n3c(C)nc4ccccc4c3=O)cc2)cc1 | / | . | . | 18µM | . | .
COc1cc(OC)c2ccc(=O)oc2c1C(CCN1CCOCC1)c1ccc(N(C)C)cc1 (configuration not stated) | . | / | / | / | / | /
O=C(CCc1ccccc1)NNC(=S)NC(=O)c1ccccc1 | . | . | . | ? | . | .
Cc1cccc(Nc2nc(N)nc(CCl)n2)c1C | . | . | . | 10.3µM | ? | .
Oc1ccc(COc2ccccc2Cl)c2cccnc12 | / | / | / | 18µM | . | /
CCC[C@H]1C[C@H](C(=O)NC(C(C)Cl)C2O[C@@H](SC)C(OP(=O)(O)O)[C@@H](O)[C@@H]2O)N(C)C1 (some centres not stated) | . | / | / | / | / | /
O=C(CSC1=NCCS1)c1ccc(Cl)cc1 | ? | . | . | 13µM | . | .
O=c1[nH]nc(SCCS(=O)(=O)c2ccc(F)cc2)n1-c1ccccc1 | . | . | 13µM | . | . | .
C/C(=N\NC(=S)NC1CCCCC1)c1ccc(OC(F)F)cc1OC(F)F | . | . | . | 20.6µM | . | .
Cc1cc(C(=O)NC2CCCc3c2cnn3-c2cccc(C)c2C)no1 (configuration not stated) | . | . | . | ? | . | .
Cc1cc(-c2csc(NC(=O)c3ccc(S(=O)(=O)N(C)C)cc3)n2)c(C)n1-c1ccccc1 | . | . | . | ? | . | .
Cc1cc(C)c(NC(=O)Cn2c(=O)n(Cc3ccc(C(=O)NCc4ccc5c(c4)OCO5)cc3)c(=O)c3ccccc32)c(C)c1 | . | / | . | 15µM | . | .
CC(C)(C)c1nnc(NC(=O)CCS(=O)(=O)c2ccccc2)s1 | . | . | 15.8µM | . | . | .
COc1ccc(N(C)C(=O)c2cc(S(=O)(=O)N3CCc4ccccc43)cn2C)c(OC)c1 | . | / | . | 18µM | ? | /
Nc1nccc(/C=C/c2c(F)cccc2Cl)n1 | ? | . | 10µM | ? | . | .
